# In PubChem BioAssay AID485344 (National Center for Advancing Translational Sciences (NCATS), 2010):
# Out of some 340,000 compounds screened, about 6,900 (2%) were called active. The sample as a whole holds a higher share of actives than the screen did. Values without a mark were called inactive. No stated cut-off is given here; in the data, active means inhibition above about 30%; inactive means below that, where a call was filed.
# Target: D(2) dopamine receptor (Homo sapiens) (UniProt P14416)
# Assay: HTS Assay for Allosteric Antagonists of the Human D2 Dopamine Receptor: Primary Screen for Antagonists; further: 0% is about no effect
# Details: HEK293 TREx D2 cells, calcium flux, dopamine EC80; at 10 µM; hits give high values
# Method in brief: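 Overnight-induced (tetracycline, 30 C) HEK293 T-REx cells carrying force-coupled D2 receive a no-wash calcium dye, then compound, then EC80 dopamine at 180 s; signals are read kinetically throughout.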
# Sequence of D(2) dopamine receptor (Homo sapiens) (P14416 whole entry, looked up): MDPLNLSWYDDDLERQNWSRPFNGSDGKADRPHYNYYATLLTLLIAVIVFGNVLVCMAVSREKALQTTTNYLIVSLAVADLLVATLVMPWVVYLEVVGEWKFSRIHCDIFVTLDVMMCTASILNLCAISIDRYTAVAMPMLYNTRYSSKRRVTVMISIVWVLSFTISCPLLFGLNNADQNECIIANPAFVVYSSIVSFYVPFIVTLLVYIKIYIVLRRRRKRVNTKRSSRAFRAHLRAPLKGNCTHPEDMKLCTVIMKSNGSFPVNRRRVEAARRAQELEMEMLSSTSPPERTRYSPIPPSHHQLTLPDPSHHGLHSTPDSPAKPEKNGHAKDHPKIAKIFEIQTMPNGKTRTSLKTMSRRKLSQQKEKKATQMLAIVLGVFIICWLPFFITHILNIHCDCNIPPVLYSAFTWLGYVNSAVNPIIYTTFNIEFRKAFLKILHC
row,Structure (SMILES),inhibition
1,COc1ccc(C)cc1NC(=O)CSc1nnc2ccc(-c3ccccn3)nn12,24.5%
2,Cc1ccc(OCCCCN2CCCCC2)c(Br)c1,73.5% (active)
3,CC(=O)Nc1ccc(NC(=O)CSc2nnc(C3CC3)n2-c2ccccc2)cc1,2.45%
4,Cc1cc(Br)ccc1NC(=S)NC1CCCC1,9.66%
5,O=C1c2oc3ccccc3c(=O)c2C(c2cccc(O)c2)N1c1ccccn1 (stereo not given),30.8% (active)
6,COc1ccccc1/C=C/CN1CCC(CO)(Cc2ccccc2)CC1,53.2% (active)
7,CCOC(=O)COc1ccc(Cl)cc1C1NC(=O)NC(C)=C1C(C)=O (stereo not given),30.8% (active)
8,O=C1CN(C(=O)CN2C(=O)NC3(CCCCC3)C2=O)c2ccccc2N1,3.68%
9,S=C(NCCc1ccccc1)NCc1ccccc1Cl,-2.45%
10,Cc1noc(C)c1S(=O)(=O)N(CC(=O)NCc1ccc(Cl)cc1)c1ccc2c(c1)OCO2,1.26%
11,CCO[C@H]1OC(C(=O)N2CCOCC2)=C[C@@H](c2ccc3c(c2)OCO3)[C@@H]1CCCO,2.11%
12,CS(=O)(=O)c1ccc(Cl)c(NC(=O)COC(=O)c2ncc(Cl)c(Cl)c2Cl)c1,-16.5%
13,CN(C)S(=O)(=O)c1cccc(NC(=O)COc2ccc3ccccc3c2)c1,7.96%
14,Cc1ccc(CN2CCN(/N=C/c3ccco3)CC2)c(C)c1,-9.84%
15,CC(NC(=O)c1ccccc1F)c1cccc2ccccc12 (stereo not given),10.4%
16,NS(=O)(=O)c1ccc(CCNC(=O)COC(=O)COc2cccc(C(F)(F)F)c2)cc1,-7.34%
17,CCNC(=O)N1CCN(S(=O)(=O)c2ccc3c(c2)OCCCO3)CC1,11.7%
18,COc1cc([N+](=O)[O-])ccc1NC(=O)COC(=O)CCOc1ccc(C)cc1,-25.8%
19,COC(=O)[C@@H](NC(=O)Nc1cc(Cl)ccc1C)C(C)C,18.4%
20,CCCn1nc(C(=O)Nc2ccc3nc(C)sc3c2)c2ccccc2c1=O,31% (active)

row,Structure (SMILES),inhibition
1,Cc1ccc(OCC(=O)Nc2ccccc2C(=O)NC2CC2)cc1,-3.15%
2,CCOc1ccc(CCNC(=O)COC(=O)CCS(=O)(=O)c2ccc(C)cc2)cc1OCC,-15.8%
3,O=C(c1ccccc1)c1ccc(OCC(O)CN2CCCC2)cc1 (stereo not given),71.8% (active)
4,O=C(CSCc1ccc(Cl)cc1)N1CCN(Cc2ccc3c(c2)OCO3)CC1,15.1%
5,CCc1nnc(NC(=O)c2ccc(S(=O)(=O)NC3CCCCC3)cc2)s1,-18.8%
6,S=C(NCc1ccco1)NCc1ccccc1Cl,-9.44%
7,CCC(C)N(C(=O)Cn1nc(C)c([N+](=O)[O-])c1C)C1CCS(=O)(=O)C1 (stereo not given),15.9%
8,OCC[C@H]1C[C@@H](O)[C@H](O)[C@@]2(OCCc3ccccc32)O1,3.29%
9,COc1ccc(OC)c(/C=C/C(=O)c2ccc3c(c2)OCO3)c1,6.23%
10,Cc1nn(Cc2ccccc2)c(C)c1C(=O)N1CCN(CC(=O)Nc2ccccc2Cl)CC1,0.422%
11,O=C(NCCCN1CCN(c2ccccc2F)CC1)C1CCC(=O)N1C1CCCCC1 (stereo not given),55.7% (active)
12,O=C(Cc1ccc(S(=O)(=O)N2CCOCC2)s1)N1CCN(c2ccc(C(F)(F)F)cc2[N+](=O)[O-])CC1,-7.45%
13,Cc1ccc(S(=O)(=O)N2CCCCC2)cc1NC(=O)c1cccnc1,1.41%
14,CC12CCC(=O)N1C(C(=O)NCCN1C(=O)S/C(=C\c3ccccc3F)C1=O)CS2 (stereo not given),-9.13%
15,O=C1c2ccccc2S(=O)(=O)N1CC(O)Cn1c2ccccc2c2ccccc21 (stereo not given),26.9%
16,COc1cc(-c2nnn(CC(=O)NCc3ccccc3)n2)cc(OC)c1OC,-2.02%
17,O=C(CCc1nc2sc3c(c2c(=O)[nH]1)CCCC3)NCC(=O)Nc1ccccc1Br,11%
18,COc1ccc(-n2c(SCC(=O)NCc3ccco3)nnc2-c2c[nH]c3ccccc23)cc1,-8.02%
19,CCN(CC(=O)N1CCCC1)S(=O)(=O)c1ccc(F)cc1,21.3%
20,COc1ccc(Cn2c(=S)[nH]c3cc(C(=O)N4CCCCC4)ccc3c2=O)cc1,-3.83%

row,Structure (SMILES),inhibition
1,COc1ccc(-c2nn(-c3ccccc3)cc2/C=C\C(=O)Nc2ccc(C(=O)O)cc2)cc1,0.137%
2,Cc1ccc(-c2cc(C(=O)NC3CCN(Cc4ccccc4)CC3)c3ccccc3n2)cc1,-27.8%
3,CN(C)C(=O)c1ccc(NC(=O)COC(=O)c2cc3c(s2)CCCCC3)cc1,-7.26%
4,CN(CC(=O)Nc1ccc(F)c(F)c1F)C(=O)Cn1cnc2c1c(=O)n(C)c(=O)n2C,2.66%
5,O=C(Nc1ccc2c(c1)OCCO2)C1CCCC1,3.86%
6,CNC(=O)C(NC(=O)c1ccccc1)=C(C)C,-6.51%
7,NS(=O)(=O)c1ccc(NC(=O)COC(=O)c2cc3ccccc3oc2=O)cc1,-18.7%
8,CCCCNC(=O)Cn1nc(C)c(S(=O)(=O)N2CCOCC2)c1C,4.53%
9,CCn1c(SCC(=O)Nc2nccs2)nnc1-c1ccco1,83% (active)
10,O=C(COC(=O)c1ccccc1SCC(=O)N1CCCC1)Nc1ccccc1OC(F)F,-3.18%
11,COc1ccccc1N1CCN(Cc2ccc(OC)c3ccccc23)CC1,72.3% (active)
12,CC1CCC(CN2CCN=C2N(C)C)CC1 (stereo not given),11.2%
13,OCCC1CN(Cc2ccccc2-c2ccco2)CCN1Cc1ccsc1 (stereo not given),-17.4%
14,CC(C)(C)OC(=O)NCCCCCNC(=O)c1nc[nH]c1C(=O)NCc1ccccc1,7.02%
15,CCOC(=O)C1CCCN(C(=O)c2ccc(C)c(S(=O)(=O)N3CCCCC3)c2)C1 (stereo not given),-2.03%
16,COc1ccc(C(=O)OCC(=O)c2cc(C)n(CC3CCCO3)c2C)cc1[N+](=O)[O-] (stereo not given),-5.34%
17,Cc1ccc2c(CN3CCN(S(=O)(=O)c4ccccc4C(F)(F)F)CC3)cc(=O)oc2c1,-23.9%
18,CCN(CC)CCNC(=O)c1cc(S(C)(=O)=O)ccc1OC,99% (active)
19,COC(=O)CNS(=O)(=O)c1ccc(Cc2ccc(S(=O)(=O)NCC(=O)OC)cc2)cc1,41.3% (active)
20,Cc1ccc2nc(-c3ccncc3)cc(C(=O)Nc3ccncc3)c2c1,-15.6%
